# According to PubChem BioAssay (Tox21):
# Inconclusive results are not listed. Entries that show only a call come without a potency. Active and inactive are the calls of the source. The call rests on the fitted dose curve.
# Assay: Nuclear factor erythroid 2-related factor 2/antioxidant responsive element (Nrf2/ARE) small molecule agonists: luciferase reporter gene qHTS assay in human keratinocytes (AID 1919969); further: nearly all actives have a fitted effect of over 35% in size
# Conditions: KeratinoSens HaCaT ARE-luciferase, luminescence, 24 h; series mostly up to 92.4 µM
# From the text: National Center for Advancing Translational Sciences [NCATS]
# Division of Preclinical Innovation [DPI]
# U.S. Environmental Protection Agency [EPA]
# National Institutes of Environmental Health Sciences [NIEHS]
# National Toxicology Program [NTP]
# U.S. Food and Drug Administration [FDA]
# Oxidative stress has been implicated in the pathogenesis of a variety of diseases ranging from cancer to neurodegeneration. The antioxidant response element (ARE) signaling pathway plays an important role in the amelioration of oxidative stress. The KeratinoSens (Givaudan, Switzerland) is an in vitro test method which quantifies luciferase induction as a measure of activation of Keap1-Nrf2-antioxidationt/electrophile response element (ARE) dependant pathway in HaCaT human keratinocytes stably transfected with a selectable plasmid. The KeratinoSens assay is a cell-based assay with a reporter cell line to detect potential skin sensitizers by their ability to induce the Nrf2/ARE-response. The activation of the report gene under culture conditions can be detected by ONE-Glo Luciferase Assay System (Promega, Madison, WI). This cell line has been used to screen the Tox21 10K compound library to identify agonists that induce oxidative stress. The cytotoxicity of the Tox21 compound library against the KS-ARE cell line was tested in parallel by measuring the cell viability using CellTiter- Fluor assay system (Promega, Madison, WI) in the same wells.
# HaCaT derived cell line KeratinoSens were dispensed at 1,500 cells/5uL/well in 1536-well white wall/solid bottom plates using a Multidrop Combi (ThermoFisher Scientific, Waltham, MA) dispenser. After the assay plates were incubated at 37 C/5% CO2 for 5 h, 23 nL of compounds dissolved in DMSO, positive controls or DMSO only was transferred to the assay plate by a pintool workstation (Kalypsys, San Diego, CA). The plates were incubated at 37 C/5% CO2 for 23 h, followed by addition of 1uL/well of CellTiter-Fluor reagent into the assay plates using a Flying Reagent Dispenser (Aurora Discovery, San Diego, CA) for cell viability readout that measures cytotoxicity. After 1 h incubation at 37 C/5% CO2 the fluorescence intensity was measured using a ViewLux (PerkinElmer, Shelton, CT) plate reader. Then 4uL/well of One-Glo were added using a Flying Reagent Dispenser. After the plates were incubated at room temperature for 30 min, the luminescence intensity in the assay plates was measured using ViewLux plate reader.
# Potency means the concentration at half of the fitted maximal effect.
SMILES,Potency,"activity, positive = activation"
CCOCC(O)COc1ccc(NC(=O)CC[S+](C)C)cc1 (stereo not given),inactive,–
O=C(Cn1ccnc1[N+](=O)[O-])NCCO,inactive,–
CC(C)c1ccc(C(=O)N=C(N)N)cc1S(C)(=O)=O,inactive,–
C=COCCCCO,inactive,–
COc1cc(C(C)C)ccc1C,–,17.4% [at 19 µM] (inactive)
CCc1cccc(C)c1N(C(=O)CS(=O)(=O)O)C(C)COC (stereo not given),inactive,–
Cc1cccc([N+](=O)[O-])c1C(=O)O,inactive,–
C=CC(C)(CCC=C(C)C)OC(=O)C(C)C (stereo not given),inactive,–
CC(CC(C)(C)C)CC(C)(C)CC(C)(C)C (stereo not given),inactive,–
Cc1cc(NC(=O)C2=C(O)c3ccccc3S(=O)(=O)N2C)no1,inactive,–
C=C1CC[C@H](O)C/C1=C\C=C1/CCC[C@]2(C)[C@@H]([C@H](C)CCCC(C)C)CC[C@@H]12,21.5 µM (active),–
NC(=O)NS(=O)(=O)c1ccc(N)cc1,inactive,–
COc1ccccc1N1CCN(CCCCNC(=O)c2ccc(-c3ccc(C(C)=O)cc3)cc2)CC1,inactive,–
CC(C)(C)c1cc(CCC(=O)OCCSCCOC(=O)CCc2cc(C(C)(C)C)c(O)c(C(C)(C)C)c2)cc(C(C)(C)C)c1O,inactive,–
C/C(=C(\CCOP(=O)(O)O)SC(=O)c1ccccc1)N(C=O)Cc1cnc(C)nc1N,–,-0.129% [at 8.39 µM] (inactive)
Cc1ccccc1C(=O)Nc1ccc(C(=O)N2CCCC(N(C)C)c3ccccc32)cc1 (stereo not given),inactive,–
O=C(O)CNCC(=O)O,–,-2.08% [at 8.39 µM] (inactive)
CC(C)(O)c1ccc(CNC(=O)c2cccnc2Oc2ccc3nonc3c2)cc1,inactive,–
C=CCOc1c(Br)cc(Br)cc1Br,inactive,–
Cc1c(Cn2ccnc2)c2ccccc2n1CCC(=O)O,inactive,–

SMILES,Potency,"activity, positive = activation"
CC1=CP(=O)(c2ccccc2)CC1 (stereo not given),inactive,–
O=C1OCc2ccccc21,inactive,–
CN(C)CCc1c[nH]c2ccc(CS(=O)(=O)N3CCCC3)cc12,inactive,–
CC/C=C\CCOC(C)=O,inactive,–
OCC(CBr)(CBr)CBr,inactive,–
N#Cc1c(F)cccc1F,inactive,–
O[C@@H](CNC[C@H](O)[C@H]1CCc2cc(F)ccc2O1)[C@@H]1CCc2cc(F)ccc2O1,inactive,–
CCCCCCCCOc1ccccc1C(=O)Nc1ccc(C(=O)OCC[N+](C)(CC)CC)cc1,inactive,–
CC(C)C[P+](C)(CC(C)C)CC(C)C,inactive,–
CCC(=O)Nc1ccc(O)cc1,inactive,–
CCC(Cc1ccccc1)(C(=O)c1ccc(N2CCOCC2)cc1)N(C)C (stereo not given),68.6 µM (active),–
CC1=C(C(=O)OC(C)C)C(c2cccc([N+](=O)[O-])c2)C(C(=O)OC2CN(C(c3ccccc3)c3ccccc3)C2)=C(N)N1 (stereo not given),inactive,–
Brc1c2ccccc2cc2ccccc12,inactive,–
O=C1CC2(CCCC2)CC(=O)N1CCNCC1COc2ccccc2O1 (stereo not given),inactive,–
CCCC(c1cc(C(C)(C)C)c(O)cc1C)c1cc(C(C)(C)C)c(O)cc1C,inactive,–
Cc1cc2c(OCC(CNC(C)(C)C)OC(=O)c3ccccc3)cccc2[nH]1 (stereo not given),inactive,–
CCCC(=O)OCOC(=O)C1=C(C)NC(C)=C(C(=O)OC)C1c1cccc(Cl)c1Cl (stereo not given),inactive,–
O=C(CCCCCCCCC#CI)Oc1ccccc1,inactive,–
CC(C)(C)NCCNC(C)(C)C,inactive,–
[Cu+],54.5 µM (active),–
